Measurements from PubChem BioAssay AID1857 (The Scripps Research Institute Molecular Screening Center, 2009).
In all, about 1,300 compounds went through this assay and about 290 (22%) were called active. The full list was thinned out, with actives kept by preference. A number with no mark means an inactive call.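 Rule for the calls: active = inhibition above the mean of all tested compounds plus 3 SD (cut at about 19% in these data); inactive = the rest.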

System: VIM-2 metallo-beta-lactamase (Pseudomonas aeruginosa)
Assay: VIM-2 inhibitors in FRET format, confirmation, artefact control for selective VIM-2 inhibitor project, biochemical, epi-absorbance artifact exclusion (AID 1857);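 note: 0% = VIM-2 plus DMSO and 100% = no enzyme wells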
Details: purified VIM-2, CCF2 FRET substrate hydrolysis; at 5.6 µM; hits give high values

Row | SMILES | inhibition
1 | Cc1cc(OCc2cc(C(=O)O)oc2C)c2c3c(c(=O)oc2c1)CCCC3 | 80.6% (active)
2 | Cc1cc(=O)oc2c(C)c(OCC(=O)N3CCN(Cc4ccc5c(c4)OCO5)CC3)ccc12 | -0.88%
